The source of these data is PubChem BioAssay (NCI).

About 83,000 compounds went through this panel and 20% of them were active in at least one assay; those are over-represented in the sample as a whole.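 Treatment: one concentration, 48 hours, 96-well format. Scoring: percent growth, with anything below 10 considered active.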 Unmarked numbers belong to inactive results. Active and inactive are the calls of the source.

In one test the test system is NCI-H522 lung. Description: NCI-60 one-dose screen, 48 h (100 = growth as untreated, 0 = no growth, -100 = all killed). Particulars: 10 µM unless noted.
As for `COc1cc(C(=O)/C=C/c2c(-c3ccc(F)cc3)nc3sccn23)cc(OC)c1OC`, the growth was -18.2% (active).

For `Nc1nc(N)c2c(n1)NC(c1ccc(F)cc1)C1CCc3ccccc3C1=N2` (centres undefined), the growth was 101%.

As for `COc1ccc(-c2cc(-c3ccc(Cl)cc3)nc(NCCCCNc3ccnc4cc(Cl)ccc34)n2)cc1`, the growth was 80%.

`Cc1cc(C)nc(SCC(=O)Nc2cccc(N=Cc3ccccc3O)c2)n1`: the growth is 86.6%.

Consider `O=C(Nc1ccc(Nc2ccncc2)cc1)c1ccc([N+](=O)[O-])cc1`, for which the growth was 52.6%.

On to `O=C1COCCN1c1ccc(NCc2cn(Cc3cccc4ccccc34)c3ccccc23)cc1`, for which the growth was 86.3%.

On to `O=C1/C(=C\c2cccn2Cc2ccccc2)c2ccccc2N1c1c(Cl)cccc1Cl`, for which the growth is 88.9%.

As to `CCCCCN(CCCCC)CCCCCCCCN1CCCc2ccccc21`, the growth was 34.6%.

As to `CC(C)CSc1ncnc2nc[nH]c12`, the growth is 88%.

For `CCN(CC)CCCC(C)Nc1ccnc2cc(Cl)c(SCc3ccccc3)cc12` (centres undefined), the growth is -69.6% (active).

Turning to `O=C(Nc1ccc(C(=O)/C=C/c2ccc(N3CCOCC3)cc2)cc1)Nc1ccc([N+](=O)[O-])cc1`, the growth is 84.1%.

Regarding `Cc1ccc(-c2cn(C/C=C3\C=CN(S(=O)(=O)c4ccccc4)CC3)nn2)cc1`, the growth is 93.3%.

On to `CCOc1ccc2sc(NS(=O)(=O)c3ccc(N)cc3)nc2c1`, for which the growth is 115%.

`O=C(NCCCNC(=O)OCc1ccc2c(Br)cc(Br)c(O)c2n1)OCc1ccc2c(Br)cc(Br)c(O)c2n1`: the growth was -60.9% (active).

As for `C=CCc1nc2ccccc2s1`, the growth is 86.6%.

For the compound `CCN(CC)CCCNCc1cc(-c2ccccc2)nc2ccccc12`, the growth was 74.7%.

Take `C=C(C)[C@@H]1CC[C@]2(C(N)=O)CC[C@]3(C)[C@H](CC[C@@H]4[C@@]5(C)C/C(=C/c6cccnc6)C(=O)C(C)(C)[C@@H]5CC[C@]43C)[C@@H]12`: the growth was -16.8% [100 µM] (active).

Take `COC(=O)C(=Cc1ccccc1[N+](=O)[O-])C(=O)OC`: the growth was -3.3% (active).

Consider `CCOC(CNC(=O)c1cccc([N+](=O)[O-])c1)OCC`, for which the growth is 64.2%.

On to `Cc1ccc(-c2cc(O)c(-c3ccc(C)cc3C)cc2O)c(C)c1`, for which the growth is 59.2%.

In the case of `Fc1cc2[nH]ncc2c2c3c(c(-c4cn[nH]c4)nc12)CCCC3`, the growth is -9.92% (active).

On to `O=C(CCN1CCCCC1)c1ccc(Cl)cc1`, for which the growth was 95.8%.

As for `CCOC(=O)C1=C(C(=O)c2ccc(Br)cc2)C(c2ccc(Br)cc2)NC(=S)N1` (centres undefined), the growth was 95.9%.

As to `Cn1cc(-c2noc(-c3cn(C)c4ncc(F)cc34)n2)c2cc(Cl)ccc21`, the growth was 74.2%.

For `O=[N+]([O-])c1cc([N+](=O)[O-])c(NN=C(c2ccc(O)cc2)c2ccc(O)cc2)cc1Cl`, the growth is -55.1% (active).

In the case of `NNC(=O)c1ccc(C(=O)NN)cc1`, the growth is 101%.

Turning to `CN(C)CCOc1ccc(/C(=C(/CCCl)c2ccccc2)c2ccccc2)cc1`, the growth was 10.8%.

As for `CC(=O)Nc1ccc2nc3ccc(NC(C)=O)cc3[n+](-c3ccccc3)c2c1`, the growth was 88%.

In the case of `COc1ccc(/C=C(/C(=O)c2ccc(Cl)cc2)C(=O)C(F)(F)F)cc1`, the growth is 74.8%.

As for `COc1cc2c(c(OC)c1)C1c3cc(OC)ccc3NC(=O)N1CC2` (centres undefined), the growth was 38.3%.

`COc1ccc(C=C2c3ccccc3-c3ccccc32)cc1`: the growth is 13.7%.

Regarding `O=S(=O)(c1ccc(N/N=C\c2ccccc2Cl)cc1)c1ccc(N/N=C/c2ccccc2Cl)cc1`, the growth is 84.8%.

Consider `CSc1nc(N)c(N=Nc2ccc(S(=O)(=O)Nc3nnc(C)s3)cc2)c(=O)[nH]1`, for which the growth is 103%.

With `C=C(C)[C@@H]1CC[C@]2(C)[C@H](CC=C3[C@@H]4[C@@H](C)[C@H](C)CC[C@]4(C(N)=O)CC[C@]32C)[C@@]1(C)CCC#N`, the growth is -6.12% [100 µM] (active).

As for `CCOC(=O)CC(c1ccccc1)C(C#N)c1ccccc1` (centres undefined), the growth was 95.9%.

As to `Clc1ccc(/C=N/Nc2nc3ccccc3s2)c(Cl)c1`, the growth was 97.2%.

Regarding `CC1(C)CC[C@]2(C(=O)O)CC[C@]3(C)[C@H](CC[C@@H]4[C@@]5(C)CCC(=O)C(C)(C)[C@@H]5CC[C@]43C)[C@H]2[C@H]1OC(=O)C(F)(F)F`, the growth is -71.2% [100 µM] (active).

A further test relates to A549/ATCC NSCLC. The test is described as above. Particulars: 10 µM unless noted.
Take `COc1cc(C(=O)/C=C/c2c(-c3ccc(F)cc3)nc3sccn23)cc(OC)c1OC`: the growth was 41.1%.

As to `Nc1nc(N)c2c(n1)NC(c1ccc(F)cc1)C1CCc3ccccc3C1=N2` (centres undefined), the growth is 58.6%.

Turning to `COc1ccc(-c2cc(-c3ccc(Cl)cc3)nc(NCCCCNc3ccnc4cc(Cl)ccc34)n2)cc1`, the growth is 91.8%.

For `Cc1cc(C)nc(SCC(=O)Nc2cccc(N=Cc3ccccc3O)c2)n1`, the growth was 101%.

Regarding `O=C(Nc1ccc(Nc2ccncc2)cc1)c1ccc([N+](=O)[O-])cc1`, the growth was 72.4%.

As to `O=C1COCCN1c1ccc(NCc2cn(Cc3cccc4ccccc34)c3ccccc23)cc1`, the growth was 87.7%.

Regarding `O=C1/C(=C\c2cccn2Cc2ccccc2)c2ccccc2N1c1c(Cl)cccc1Cl`, the growth was 53.1%.

Consider `CCCCCN(CCCCC)CCCCCCCCN1CCCc2ccccc21`, for which the growth was 95.8%.

Regarding `CC(C)CSc1ncnc2nc[nH]c12`, the growth was 103%.

Take `CCN(CC)CCCC(C)Nc1ccnc2cc(Cl)c(SCc3ccccc3)cc12` (centres undefined): the growth is -23.1% (active).

With `O=C(Nc1ccc(C(=O)/C=C/c2ccc(N3CCOCC3)cc2)cc1)Nc1ccc([N+](=O)[O-])cc1`, the growth is 81.3%.

As for `Cc1ccc(-c2cn(C/C=C3\C=CN(S(=O)(=O)c4ccccc4)CC3)nn2)cc1`, the growth is 104%.

Consider `CCOc1ccc2sc(NS(=O)(=O)c3ccc(N)cc3)nc2c1`, for which the growth is 112%.

In the case of `O=C(NCCCNC(=O)OCc1ccc2c(Br)cc(Br)c(O)c2n1)OCc1ccc2c(Br)cc(Br)c(O)c2n1`, the growth is 6.61% (active).

For `C=CCc1nc2ccccc2s1`, the growth was 103%.

In the case of `CCN(CC)CCCNCc1cc(-c2ccccc2)nc2ccccc12`, the growth was 87.9%.

For the compound `C=C(C)[C@@H]1CC[C@]2(C(N)=O)CC[C@]3(C)[C@H](CC[C@@H]4[C@@]5(C)C/C(=C/c6cccnc6)C(=O)C(C)(C)[C@@H]5CC[C@]43C)[C@@H]12`, the growth was 14.2% [100 µM].

For the compound `COC(=O)C(=Cc1ccccc1[N+](=O)[O-])C(=O)OC`, the growth was 44.2%.

On to `CCOC(CNC(=O)c1cccc([N+](=O)[O-])c1)OCC`, for which the growth was 83.7%.

Regarding `Cc1ccc(-c2cc(O)c(-c3ccc(C)cc3C)cc2O)c(C)c1`, the growth was 51.9%.

Turning to `Fc1cc2[nH]ncc2c2c3c(c(-c4cn[nH]c4)nc12)CCCC3`, the growth is 1.75% (active).

For `O=C(CCN1CCCCC1)c1ccc(Cl)cc1`, the growth is 109%.

Consider `CCOC(=O)C1=C(C(=O)c2ccc(Br)cc2)C(c2ccc(Br)cc2)NC(=S)N1` (centres undefined), for which the growth is 100%.

As to `Cn1cc(-c2noc(-c3cn(C)c4ncc(F)cc34)n2)c2cc(Cl)ccc21`, the growth was 33.9%.

On to `O=[N+]([O-])c1cc([N+](=O)[O-])c(NN=C(c2ccc(O)cc2)c2ccc(O)cc2)cc1Cl`, for which the growth is -71.2% (active).

`NNC(=O)c1ccc(C(=O)NN)cc1`: the growth was 100%.

`CN(C)CCOc1ccc(/C(=C(/CCCl)c2ccccc2)c2ccccc2)cc1`: the growth is 26.4%.

Consider `CC(=O)Nc1ccc2nc3ccc(NC(C)=O)cc3[n+](-c3ccccc3)c2c1`, for which the growth was 106%.

As for `COc1ccc(/C=C(/C(=O)c2ccc(Cl)cc2)C(=O)C(F)(F)F)cc1`, the growth is 92%.

With `COc1cc2c(c(OC)c1)C1c3cc(OC)ccc3NC(=O)N1CC2` (centres undefined), the growth is 67.2%.

Turning to `COc1ccc(C=C2c3ccccc3-c3ccccc32)cc1`, the growth is 52.2%.

With `O=S(=O)(c1ccc(N/N=C\c2ccccc2Cl)cc1)c1ccc(N/N=C/c2ccccc2Cl)cc1`, the growth is 85.2%.

For the compound `CSc1nc(N)c(N=Nc2ccc(S(=O)(=O)Nc3nnc(C)s3)cc2)c(=O)[nH]1`, the growth is 115%.

Consider `C=C(C)[C@@H]1CC[C@]2(C)[C@H](CC=C3[C@@H]4[C@@H](C)[C@H](C)CC[C@]4(C(N)=O)CC[C@]32C)[C@@]1(C)CCC#N`, for which the growth was 9.82% [100 µM] (active).

Take `CCOC(=O)CC(c1ccccc1)C(C#N)c1ccccc1` (centres undefined): the growth is 99.3%.

Take `Clc1ccc(/C=N/Nc2nc3ccccc3s2)c(Cl)c1`: the growth is 73.7%.

In the case of `CC1(C)CC[C@]2(C(=O)O)CC[C@]3(C)[C@H](CC[C@@H]4[C@@]5(C)CCC(=O)C(C)(C)[C@@H]5CC[C@]43C)[C@H]2[C@H]1OC(=O)C(F)(F)F`, the growth is -52.7% [100 µM] (active).
